Experimental data: PubChem BioAssay (NCATS)
Records with an inconclusive call do not appear. Active and inactive are the calls of the source. Calls come from the whole dose curve; as a rule, active = well fitted cell-killing curve with a large enough effect; inconclusive = small, poorly fitted or top-dose-only effect, or effect the other way; inactive = flat fitted curve, though single readings scatter.

Key:
Assay in all cases: Primary qHTS to identify gynecologic anti-cancer compounds using libraries of approved drugs and bioactive compounds (AID 1345084); note: nearly all actives have a fitted effect of over 55% in size
CAOV3 = details: Gynecologic cancer cell panel viability, ATPlite luminescence, 48 h; series mostly up to 57.5 µM
Procedure, shortened: (§1)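 Cell viability after 48 h drug treatment, ATPlite luminescence readout; five doses.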

CASKI = details: Gynecologic cancer cell panel viability, ATPlite luminescence, 48 h; series mostly up to 57.5 µM
Procedure, shortened: as §1

Es-2 = details: Gynecologic cancer cell panel viability, ATPlite luminescence, 48 h; series mostly up to 57.5 µM
Procedure, shortened: as §1

HeLa = details: Gynecologic cancer cell panel viability, ATPlite luminescence, 48 h; series mostly up to 57.5 µM
Procedure, shortened: as §1

Hek293T = details: Gynecologic cancer cell panel viability, ATPlite luminescence, 48 h, control line for the selectivity index; series mostly up to 57.5 µM
Procedure, shortened: as §1

JEG-3 = details: Gynecologic cancer cell panel viability, ATPlite luminescence, 48 h; series mostly up to 57.5 µM
Procedure, shortened: as §1

OV90 = details: Gynecologic cancer cell panel viability, ATPlite luminescence, 48 h; series mostly up to 57.5 µM
Procedure, shortened: as §1

PA-1 = details: Gynecologic cancer cell panel viability, ATPlite luminescence, 48 h; series mostly up to 57.5 µM
Procedure, shortened: as §1

SKOV3 = details: Gynecologic cancer cell panel viability, ATPlite luminescence, 48 h; series mostly up to 57.5 µM
Procedure, shortened: as §1

Tov-21-G = details: Gynecologic cancer cell panel viability, ATPlite luminescence, 48 h; series mostly up to 57.5 µM
Procedure, shortened: as §1

Tov112D = details: Gynecologic cancer cell panel viability, ATPlite luminescence, 48 h; series mostly up to 57.5 µM
Procedure, shortened: as §1
% is set by controls: 0 for no effect and ±100 for the full control effect.

CC(=O)OC1C(O)CC(O[C@@H]2O[C@H](CO)[C@@H](O)[C@H](O)[C@H]2O)C2CCC3C(=O)OC(c4ccoc4)CC3(C)C21 (some centres undefined)
inactive: Potency (CAOV3) | Potency (CASKI) | Potency (Es-2) | Potency (HeLa) | Potency (Hek293T) | Potency (JEG-3) | Potency (OV90) | Potency (PA-1) | Potency (SKOV3) | Potency (Tov-21-G) | Potency (Tov112D)

CC(=O)O[C@H]1C[C@@H]2[C@]3(CC[C@]4(C)[C@@H](C5(C)CCC(C(C)(C)O)O5)[C@@H](O)C[C@@]24C)C[C@@]32CC[C@H](O[C@@H]3OC[C@@H](O)[C@H](O)[C@H]3O)C(C)(C)[C@H]12 (some centres undefined)
inactive: Potency (CAOV3) | Potency (CASKI) | Potency (Es-2) | Potency (HeLa) | Potency (Hek293T) | Potency (JEG-3) | Potency (OV90) | Potency (PA-1) | Potency (SKOV3) | Potency (Tov-21-G) | Potency (Tov112D)

C[C@@H]1CC[C@H]2C(C)(C)[C@H](O)[C@H](O)C[C@]2(C)[C@@]12Cc1c(O)cc3c(c1O2)CNC3=O
inactive: Potency (CAOV3) | Potency (CASKI) | Potency (Es-2) | Potency (HeLa) | Potency (Hek293T) | Potency (JEG-3) | Potency (OV90) | Potency (PA-1) | Potency (SKOV3) | Potency (Tov-21-G) | Potency (Tov112D)

COc1cc(O[C@@H]2O[C@H](CO)[C@@H](O)[C@H](O)[C@H]2O)c(CCC(=O)OC[C@H]2O[C@@H](Oc3cc(OC)c(C4OC(=O)C(C)(O)C4O)cc3CCC(=O)O)[C@H](O)[C@@H](O)[C@@H]2O)cc1C1OC(=O)C(C)(O)C1O (some centres undefined)
inactive: activity change, negative = cytotoxicity (CAOV3) -7.94% [at 11.6 µM] | activity change, negative = cytotoxicity (CASKI) -4.91% [at 11.6 µM] | activity change, negative = cytotoxicity (Es-2) 12.3% [at 11.6 µM] | activity change, negative = cytotoxicity (HeLa) 22.8% [at 11.6 µM] | activity change, negative = cytotoxicity (Hek293T) -1.4% [at 11.6 µM] | activity change, negative = cytotoxicity (JEG-3) -12.6% [at 11.6 µM] | activity change, negative = cytotoxicity (OV90) -1.59% [at 11.6 µM] | activity change, negative = cytotoxicity (PA-1) -4.41% [at 11.6 µM] | activity change, negative = cytotoxicity (SKOV3) -20.1% [at 11.6 µM] | activity change, negative = cytotoxicity (Tov-21-G) -4.07% [at 11.6 µM] | activity change, negative = cytotoxicity (Tov112D) 3.59% [at 11.6 µM]

COc1ccccc1-n1c(SCC(=O)Nc2nc3ccc(C)cc3s2)nc2c(c1=O)SCC2
inactive: Potency (CAOV3) | Potency (CASKI) | Potency (Es-2) | Potency (HeLa) | Potency (Hek293T) | Potency (JEG-3) | Potency (OV90) | Potency (PA-1) | Potency (SKOV3) | Potency (Tov-21-G) | Potency (Tov112D)

C/C=C/C=C/C=C/C(=O)O[C@@H]1C=C(CO)C(O)(C(=O)O)[C@@]2(C)CCCC(C)(C)[C@H]12 (some centres undefined)
inactive: Potency (CAOV3) | Potency (CASKI) | Potency (Es-2) | Potency (HeLa) | Potency (Hek293T) | Potency (JEG-3) | Potency (OV90) | Potency (PA-1) | Potency (SKOV3) | Potency (Tov-21-G) | Potency (Tov112D)

CC1=CC2(O)/C=C/C(C)(O)CC(O)/C=C/C(=O)OC23C(=O)NC(CC(C)C)C3C1C (centres undefined)
inactive: Potency (CAOV3) | Potency (CASKI) | Potency (Es-2) | Potency (HeLa) | Potency (Hek293T) | Potency (JEG-3) | Potency (OV90) | Potency (PA-1) | Potency (SKOV3) | Potency (Tov-21-G) | Potency (Tov112D)

C=C1C(O[C@@H]2O[C@H](CO)[C@@H](O)[C@H](O)[C@@H]2O)CC2C(C)(C)C(O)CCC2(C)C1CC/C(C)=C\CO (some centres undefined)
inactive: Potency (CAOV3) | Potency (CASKI) | Potency (Es-2) | Potency (HeLa) | Potency (Hek293T) | Potency (JEG-3) | Potency (OV90) | Potency (PA-1) | Potency (SKOV3) | Potency (Tov-21-G) | Potency (Tov112D)

Cc1c(CN(C)C(=O)/C=C/c2cnc3c(c2)CCC(=O)N3)oc2ccccc12
inactive: Potency (CAOV3) | Potency (CASKI) | Potency (Es-2) | Potency (HeLa) | Potency (Hek293T) | Potency (JEG-3) | Potency (OV90) | Potency (PA-1) | Potency (SKOV3) | Potency (Tov-21-G) | Potency (Tov112D)
